# From PubChem BioAssay
# Hits are enriched below; roughly 5.3% of the tested compounds scored in any of these assays.
# CtBP-E1A inh – CtBP/E1A binding inhibition. 0.49% of 340,000 active. activity change, % (concentration not given with the values). AID 651724. AlphaScreen GST-E1A/His-CtBP binding, 1536-well; stronger effect = lower value; in the data active means activity change below about -65%; inconclusive means mostly about -30% to -63%; further: on the % scale 0 is the no-effect control and ±100 the full control effect
#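 AlphaScreen with 125 nM GST-E1A and 125 nM His-CtBP (5X stocks) in Tris pH 8.0, 300 mM NaCl, BSA, Tween 20, TCEP. Compounds preincubated 2 h at 37 deg C, then glutathione donor/nickel acceptor beads added for 1 h at 37 deg C in dark.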
# Six1-Eya2 blk – blocks human Six1 binding to Eya2; AlphaScreen GST-Six1/His-Eya2 binding, biochemical; stronger effect = lower value; activity change, % (concentration not given with the values); Q15475+O00167; 0.56% of 360,000 active; in the data active means activity change below about -65%; inconclusive means mostly about -30% to -63%; further: on the % scale 0 is the no-effect control and ±100 the full control effect
# Target sequence (O00167 whole entry, looked up): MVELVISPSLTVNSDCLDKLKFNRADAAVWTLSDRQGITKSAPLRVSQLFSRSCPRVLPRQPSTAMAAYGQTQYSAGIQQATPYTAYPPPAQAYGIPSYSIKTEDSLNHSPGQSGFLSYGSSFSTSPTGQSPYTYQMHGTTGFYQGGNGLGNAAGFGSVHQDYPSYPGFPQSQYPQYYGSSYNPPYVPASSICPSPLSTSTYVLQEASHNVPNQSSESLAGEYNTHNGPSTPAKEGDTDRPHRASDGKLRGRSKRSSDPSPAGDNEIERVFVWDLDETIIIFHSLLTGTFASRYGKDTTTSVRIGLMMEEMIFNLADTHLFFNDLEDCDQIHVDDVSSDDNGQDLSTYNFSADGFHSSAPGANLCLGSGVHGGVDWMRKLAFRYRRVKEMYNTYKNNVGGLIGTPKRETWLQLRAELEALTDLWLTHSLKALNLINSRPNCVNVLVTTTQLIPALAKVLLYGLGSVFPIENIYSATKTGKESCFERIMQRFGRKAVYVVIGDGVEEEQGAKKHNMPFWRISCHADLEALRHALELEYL
# Target sequence (Q15475 whole entry, looked up): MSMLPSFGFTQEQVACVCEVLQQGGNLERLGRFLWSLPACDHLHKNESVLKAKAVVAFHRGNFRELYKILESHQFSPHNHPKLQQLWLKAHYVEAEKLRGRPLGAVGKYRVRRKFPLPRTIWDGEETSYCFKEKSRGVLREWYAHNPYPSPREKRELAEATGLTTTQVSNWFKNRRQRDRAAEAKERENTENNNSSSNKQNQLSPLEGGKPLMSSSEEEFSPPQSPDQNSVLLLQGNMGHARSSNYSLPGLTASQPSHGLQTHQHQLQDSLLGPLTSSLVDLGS
#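 AlphaScreen with GST-Six1 and His-Eya2 (5X mix: 250 nM and 500 nM), glutathione donor and nickel acceptor beads; buffer 50 mM Tris pH 8.0, 300 mM NaCl, 1 mM TCEP; 1 h at 37 C in the dark.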
# TDP1 block – inhibitors of human tyrosyl-DNA phosphodiesterase TDP1 | 0.28% of 350,000 active | AID 485290 | recombinant TDP1, AlphaScreen DNA substrate cleavage | Potency, µM (doses to about 130 µM), for inactives: at the top dose activity change, negative = inhibition, usual class: inhibitors; further: potency means the concentration at half of the fitted maximal effect; on the % scale 0 is the no-effect control and ±100 the full control effect; nearly all actives have a fitted effect of over 40% in size
#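 E. coli-derived human Tdp1, 1 nM final. Cpd preinc 15 min RT; substrate 15 nM final, 5 min RT; AS bead mix 10 ug/ml final, 10 min RT. Signal loss = tyrosine-FITC cleavage. No-enzyme wells = max signal.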
# JMJD2A Tudor – inhibitors of human JMJD2A Tudor domain. O75164. Potency, µM (titrated, usually from 114 µM), for inactives: at the top dose activity change, negative = inhibition, usual class: inhibitors. AID 504339. 4.4% of 390,000 active. AlphaScreen JMJD2A-Tudor / H3K4me3 peptide binding; further: potency means the concentration at half of the fitted maximal effect; on the % scale 0 is the no-effect control and ±100 the full control effect; nearly all actives have a fitted effect of over 50% in size
# BAZ2B block – BAZ2B (human) inhibition; Potency, µM (top dose mostly 114 µM), for inactives: at the highest dose activity change, negative = inhibition, hits mostly inhibitors; 4.4% of 360,000 active; AlphaScreen BAZ2B-H3K14Ac peptide displacement; Q9UIF8; further: potency means the concentration at half of the fitted maximal effect; on the % scale 0 is the no-effect control and ±100 the full control effect; nearly all actives have a fitted effect of over 60% in size
#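 Compounds, titrated to a top concentration of 110 uM, were incubated 30 min at room temperature with preformed BAZ2B/acetyl-K14 H3 peptide complex (50 nM each). Proximity signal was measured by AlphaScreen after 20 min with beads.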
# HP1b binding inh – HP1-beta chromodomain-methylated histone interaction inhibition | P83916 | AlphaScreen HP1-beta / biotin-H3K9me3 peptide binding | Potency, µM (titrated, usually from 114 µM), without a hit: at the top dose activity change, negative = inhibition, usual class: inhibitors | 0.56% of 390,000 active | AID 540317; further: potency means the concentration at half of the fitted maximal effect; nearly all actives have a fitted effect of over 70% in size
#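 HP1-beta protein (50 nM final) preincubated 30 min at room temperature with biotinylated H3(1-18)K9me3 peptide (50 nM) in PBS pH 7.4, 0.01% Tween-20, then compound added for 30 min. AlphaScreen streptavidin donor/nickel chelate acceptor beads (10 ug/mL final), 30 min dark, luminescence read.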
# Numbers without * were called inactive; ? = inconclusive; · = not tested or not shown; ! = not confirmed by another sample; [ ] = dose if it differs, or a comment. Unless noted, the call rests on the fitted dose curve; in most records, active means well fitted inhibition curve with a large enough effect; inconclusive means small, poorly fitted or top-dose-only effect; inactive means no such curve, though single readings can be large or run the other way.
SMILES,CtBP-E1A inh,Six1-Eya2 blk,TDP1 block,JMJD2A Tudor,BAZ2B block,HP1b binding inh
CN(C)S(=O)(=O)c1cccc(NC(=O)COC(=O)/C=C/c2ccc(Br)o2)c1,-5.9,-4.2,·,-14.0%[11.4 µM],-33.3%,?
COC(=O)c1ccc(/C=C2\SC(=S)N(CCCC(=O)N3CCOCC3)C2=O)cc1,4.8,-0.1,·,-9.0%,·,27.9%
O=[N+]([O-])c1cc2oc3c(c2c(C=NCc2ccccc2)c1O)CCCC3,3.1,-16.0,8.2%,70.8µM*,-30.2%,?
CCOC(=O)c1c(NC(=O)c2cc(=O)c3cc(Cl)ccc3o2)sc(C)c1C,·,·,-1.2%,7.3%,1.8%,57.4%
COc1ccccc1C(=O)Nc1nnc(S(=O)(=O)N2CCCCCC2)s1,-17.4,7.2,11.7%,20µM*!,7.08µM*!,48.2%
CC(CN1CCN(Cc2ccccc2)CC1)c1ccccc1 (stereo not drawn),·,8.3,·,89.1µM*,-7.5%,-8.1%
Cc1nc(S(=O)(=O)N2CCN(C3c4ccccc4-c4ccccc43)CC2)cn1C,9.6,-16.7,5.7%,-25.2%,?,20.1%
O=C(COC(=O)c1ccc2ncsc2c1)NC(=O)NCc1ccccc1,-8.0,-2.2,-10.0%,-15.9%,-18.8%,2.0%
COc1cccc(CNC(=O)Cc2ccc(NC(=O)C3=C(C)OCCS3)cc2)c1,-2.1,-6.1,0.0%,?,50.1µM*,17.3%
CCCCN(C)CC(O)Cn1cc(/C=C/C(=O)c2ccc(Br)cc2)c2ccccc21 (stereo not drawn),·,·,-2.5%,70.8µM*,?,-15.2%
CC(=O)NS(=O)(=O)c1ccc(N=c2ssc3c2-c2cc(C)ccc2NC3(C)C)cc1,0.0,13.4,7.7%,?,?,-10.0%
COc1ccc(OC)c(C(O)c2coc3ccc(O)c(CN(C)C)c23)c1 (stereo not drawn),3.8,-4.2,2.3%,-19.6%,-19.7%,21.7%
Cc1cc(/C=N/n2c(COc3ccccc3C)nc3ccccc3c2=O)c(O)c([N+](=O)[O-])c1,-73.0*,-67.8*,-2.6%,25.1µM*,?,?
C#CCOCCOCCOCCNc1nc(N2CCN(C(=O)Cn3cc(CCO)nn3)CC2)nc(N2CCN(C(=O)[C@H]([C@@H](C)O)n3cc(CCCCN)nn3)CC2)n1,3.6,6.8,2.6%,-15.3%,-7.9%,18.5%
Cc1ccc(N2CC(NC(=O)c3ccco3)CC2=O)cc1 (stereo not drawn),·,·,5.2%,?,3.4%,20.2%
CCCN(CC(=O)Nc1ccccc1OC)Cc1c(O)ccc2ccccc12,-6.6,9.8,3.2%,56.2µM*,?,?
Cc1ccccc1NC(=O)c1c(C)oc2ccc(O)c(CN3CCC(C)CC3)c12,·,·,-1.2%,-29.5%,-8.9%,18.0%
CCn1cc(CNC(=O)c2ccc(OC3CCN(Cc4ccccn4)CC3)cc2)cn1,6.4,4.5,2.5%[56.1 µM],-24.0%,-15.0%,25.5%[57 µM]
Cc1ccc2onc(CNC(=O)NCc3ccc(Cl)cc3)c2c1,·,·,0.0%,-14.3%,-1.1%,24.8%
COC(=O)c1cccc(-c2ccc(C(c3c(C)[nH][nH]c3=O)c3c(C)[nH][nH]c3=O)o2)c1,-9.4,-3.8,8.9%,56.2µM*,39.8µM*,?
C/C=C/C=C/C(=O)N1CC[C@]23c4ccccc4N[C@H]4N(C)c5cccc6c5[C@]42CCN([C@H]6C2OC2(C)C)[C@H]13 (stereo partly drawn),0.7,-18.9,·,50.1µM*,50.1µM*,-32.4%
N#CC1=C2SCN(C3CCCCC3)CN2C(=O)CC1c1ccc(Br)cc1 (stereo not drawn),·,·,0.0%,15.8µM*,·,?
O=C1c2cccnc2C(=O)N1CNc1ccc(Cl)cc1,·,-0.5,-3.0%,-0.7%,56.2µM*,25.9%
Cn1cccc1/C=C1\SC(=S)N(NC(=O)c2cccc(Cl)c2)C1=O,-22.2,?,9.1%,28.2µM*,28.2µM*,?
